Experimental data taken from PubChem BioAssay (NCI).
About 79,000 compounds went through this panel and 15% of them were active in at least one assay; those are over-represented in the sample as a whole. Calls of active or inactive are those of the source. Cut-off read from the data, not from the text of the source: active = growth inhibition above about 70%; inactive = the rest.

What was measured:
[1] = NCI Yeast Anticancer Drug Screen. Data for the mec2-1 strain (AID 157); details: S. cerevisiae mec2-1 strain, stronger effect = higher value
Outline: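 mec2-1 yeast strain, carrying an alteration in DNA damage repair or cell cycle control, was exposed to compounds; growth inhibition was measured relative to vehicle-treated controls.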

[2] = NCI Yeast Anticancer Drug Screen. Data for the sgs1 mgt1 strain (AID 161);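 note: 0% = growth of cultures given vehicle only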; details: S. cerevisiae sgs1 mgt1 strain, stronger effect = higher value
Outline: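 Percent growth inhibition was derived by comparing compound-exposed mutant yeast with vehicle-exposed cultures. The strain carries alterations in DNA damage repair.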

[3] = NCI Yeast Anticancer Drug Screen. Data for the CLN2oe strain (AID 163);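 note: 0% = growth of vehicle-only control cultures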; details: S. cerevisiae CLN2oe strain, stronger effect = higher value
Outline: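 Yeast cells carrying a defined cell-cycle control alteration were exposed to test compounds. Growth inhibition was scored against vehicle-treated control cultures.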

[4] = NCI Yeast Anticancer Drug Screen. Data for the cln2 rad14 strain (AID 165);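 note: 0% = growth equal to vehicle treated cultures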; details: S. cerevisiae cln2 rad14 strain, stronger effect = higher value
Outline: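 Yeast carrying cln2 and rad14 alterations (cell cycle control and DNA damage repair) were exposed to compounds. Growth inhibition was measured against vehicle-treated controls.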

[5] = NCI Yeast Anticancer Drug Screen. Data for the bub3 strain (AID 167); details: S. cerevisiae bub3 mutant strain, stronger effect = higher value
Outline: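 In this screen, a yeast mutant lacking normal mitotic checkpoint function is challenged with compound. Relative growth versus vehicle gives the inhibition value.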

[6] = NCI Yeast Anticancer Drug Screen. Data for the wt2 strain (AID 169);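 note: 0% = growth of vehicle-treated yeast cultures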; details: S. cerevisiae wt2 strain growth inhibition, stronger effect = higher value
Outline: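 Yeast cells were exposed to test compounds, and growth inhibition was measured relative to vehicle-treated controls.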

[7] = NCI Yeast Anticancer Drug Screen. Data for the mlh1 strain (AID 171);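 note: 0% = growth of vehicle-treated control cultures of the same strain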; details: S. cerevisiae mlh1 strain growth inhibition, stronger effect = higher value
Outline: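 Yeast carrying a defined genetic alteration in DNA damage repair or cell cycle control were exposed to test compounds. Growth inhibition was measured relative to vehicle-treated controls.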

[8] = NCI Yeast Anticancer Drug Screen. Data for the sgs1 strain (AID 173);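 note: 0% = growth of vehicle-only control cultures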; details: S. cerevisiae sgs1 mutant, stronger effect = higher value
Outline: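 Yeast mutant strains carrying defined defects in DNA damage repair or cell cycle control were exposed to test compounds. Growth inhibition was scored against vehicle-treated controls.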

[9] = NCI Yeast Anticancer Drug Screen. Data for the mlh1 rad18 strain (AID 175); details: S. cerevisiae mlh1 rad18 strain growth inhibition, stronger effect = higher value
Outline: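 Growth inhibition of the yeast strain was measured after compound exposure and expressed relative to vehicle-treated controls. The strain carries defined defects in DNA damage repair.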

[10] = NCI Yeast Anticancer Drug Screen. Data for the rad18 strain (AID 177); details: S. cerevisiae rad18 mutant growth inhibition, stronger effect = higher value
Outline: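 Yeast carrying a defined DNA damage repair alteration were exposed to compounds. Growth inhibition was expressed relative to vehicle-treated controls.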

[11] = NCI Yeast Anticancer Drug Screen. Data for the rad52 strain (AID 147);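 note: 0% = growth of vehicle-treated control cultures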; details: S. cerevisiae rad52 mutant growth inhibition, stronger effect = higher value
Outline: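 Yeast strain carrying a DNA damage repair alteration was exposed to test compounds. Growth inhibition was measured relative to vehicle-treated controls.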

[12] = NCI Yeast Anticancer Drug Screen. Data for the wt1 strain (AID 149);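 note: 0% = growth of vehicle-treated wt1 cultures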; details: S. cerevisiae wt1 strain (SPY 50644) growth inhibition, stronger effect = higher value
Outline: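 wt1 strain grown with compound or vehicle; inhibition taken from the growth difference.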

[13] = NCI Yeast Anticancer Drug Screen. Data for the rad50EPP+ strain (AID 151);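 note: 0% = growth of vehicle-treated control cultures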; details: S. cerevisiae rad50 mutant strain, stronger effect = higher value
Outline: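 Yeast strain carrying rad50 alteration (rad50EPP+) exposed to compounds; growth inhibition measured relative to vehicle-treated controls.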

[14] = NCI Yeast Anticancer Drug Screen. Data for the mgt1 strain (AID 153); details: S. cerevisiae mgt1 mutant growth inhibition, stronger effect = higher value
Outline: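 Yeast mgt1 strain (DNA repair/cell-cycle alteration panel) exposed to compounds; growth inhibition measured relative to vehicle-treated controls.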

[15] = NCI Yeast Anticancer Drug Screen. Data for the rad50 strain (AID 155);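 note: 0% = growth of vehicle-only cultures of the same strain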; details: S. cerevisiae rad50 strain growth inhibition, stronger effect = higher value
Outline: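 DNA repair mutant yeast, compound exposure, growth read-out; inhibition is taken relative to vehicle.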

[16] = at 5.0 µM (retest, dose inferred, filed as 0.5)
[17] = at 50.0 µM (retest, dose inferred, filed as 5.0)

Measured: growth inhibition

CCCCCCCCCCCC1=NCCO1
active: [1]; at 100.0 µM 99% | [2]; at 50.0 µM 87.6% | [3]; at 100.0 µM 99% | [5]; at 100.0 µM 98% | [6]; at 100.0 µM 99% | [7]; at 100.0 µM 99% | [8]; at 100.0 µM 99% | [9]; [17] 71% | [10]; at 100.0 µM 98%
inactive: [1]; [16] -12% | [1]; at 11.0 µM -13% | [1]; at 33.0 µM 18% | [1]; [17] -21% | [1]; at 50.0 µM 46.3% | [2]; [16] -12% | [2]; [17] 47% | [3]; at 1.2 µM -3% | [3]; at 3.7 µM -1% | [3]; at 11.0 µM 4% | [3]; at 33.0 µM 19% | [4]; [16] -18% | [4]; [17] 36% | [4]; at 50.0 µM 21% | [5]; at 1.2 µM -19% | [5]; at 3.7 µM -27% | [5]; [16] -34% | [5]; at 11.0 µM -1% | [5]; at 33.0 µM 8% | [5]; [17] 31% | [5]; at 50.0 µM 24.5% | [6]; at 1.2 µM -1% | [6]; at 3.7 µM 0% | [6]; at 11.0 µM 2% | [6]; at 33.0 µM 61% | [7]; at 1.2 µM -5% | [7]; at 3.7 µM -3% | [7]; at 11.0 µM -10% | [7]; at 33.0 µM 16% | [8]; at 1.2 µM 1% | [8]; at 3.7 µM -1% | [8]; at 11.0 µM 6% | [8]; at 33.0 µM 63% | [9]; [16] -16% | [9]; at 50.0 µM 41% | [10]; at 1.2 µM 4% | [10]; at 3.7 µM 8% | [10]; at 11.0 µM 5% | [10]; at 33.0 µM 10%

CCc1ccc2c(c1)N(CC(C)CN(C)C)c1ccccc1S2 (stereo unspecified)
inactive: [11]; at 1.2 µM -5% | [11]; at 3.7 µM -8% | [11]; at 11.0 µM -9% | [11]; at 33.0 µM -1% | [11]; at 100.0 µM 69% | [12]; at 1.2 µM -2% | [12]; at 3.7 µM -4% | [12]; at 11.0 µM -6% | [12]; at 33.0 µM -5% | [12]; at 100.0 µM 32% | [13]; at 1.2 µM -12% | [13]; at 3.7 µM -15% | [13]; at 11.0 µM -23% | [13]; at 33.0 µM -31% | [14]; at 1.2 µM -3% | [14]; at 3.7 µM -4% | [14]; at 11.0 µM -6% | [14]; at 33.0 µM 0% | [15]; at 1.2 µM -4% | [15]; at 3.7 µM -9% | [15]; [16] 2% | [15]; at 11.0 µM -1% | [15]; at 33.0 µM 4% | [15]; [17] 37% | [15]; at 50.0 µM 52.1% | [1]; at 1.2 µM -6% | [1]; at 3.7 µM -8% | [1]; [16] -7% | [1]; at 11.0 µM -12% | [1]; at 33.0 µM -4% | [1]; [17] -27% | [1]; at 50.0 µM -12.1% | [1]; at 100.0 µM 58% | [2]; [16] -12% | [2]; [17] 23% | [2]; at 50.0 µM 24.3% | [3]; at 1.2 µM -9% | [3]; at 3.7 µM -4% | [3]; at 11.0 µM -10% | [3]; at 33.0 µM 3% | [3]; at 100.0 µM 58% | [4]; [16] -24% | [4]; [17] 21% | [4]; at 50.0 µM 65% | [5]; at 1.2 µM -3% | [5]; at 3.7 µM 3% | [5]; [16] 2% | [5]; at 11.0 µM 18% | [5]; at 33.0 µM 48% | [5]; [17] 32% | [6]; at 1.2 µM -4% | [6]; at 3.7 µM -4% | [6]; at 11.0 µM -6% | [6]; at 33.0 µM 3% | [7]; at 1.2 µM -2% | [7]; at 3.7 µM -3% | [7]; at 11.0 µM -5% | [7]; at 33.0 µM -23% | [7]; at 100.0 µM 62% | [8]; at 1.2 µM -4% | [8]; at 3.7 µM -5% | [8]; at 11.0 µM -4% | [8]; at 33.0 µM 16% | [9]; [16] -9% | [9]; [17] 63% | [10]; at 1.2 µM -12% | [10]; at 3.7 µM -10% | [10]; at 11.0 µM -8% | [10]; at 33.0 µM 2%
active: [13]; at 100.0 µM 87% | [14]; at 100.0 µM 76% | [15]; at 100.0 µM 82% | [5]; at 50.0 µM 74% | [5]; at 100.0 µM 74% | [6]; at 100.0 µM 78% | [8]; at 100.0 µM 93% | [9]; at 50.0 µM 83.5% | [10]; at 100.0 µM 85%
